Screening data from PubChem.
ATG4B inhibitor = blocks human ATG4B protease cleavage of LC3 substrate. inhibition, % at 8.33 µM. ATG4B cleavage of LC3-PLA2, NBD-HPC fluorescence, 1 h. hit rate 0.51% among 340,000. AID 504462. Q9Y4P1; in the data active = inhibition above about 40%
NRP1-CendR mod = alters CendR peptide binding to human NRP-1. AID 602438. FAM-RPARPAR peptide binding to NRP-1, fluorescence polarization. O14786. hit rate 0.85% among 360,000. inhibition, % at 25 µM;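 active = inhibition or corrected inhibition above about 18%, plus a signal ratio from 0.5 to 1.5, limit read from the data, passing the limit was not always enough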
PKA-R1A activ = activates the PKA-R1A holoenzyme complex; P00514+P68181; PKA-R1A dissociation, Cy5-IP20 fluorescence polarization; scaled: DMSO 0%, 113 µM cGMP 100%; activation, % at 11.4 µM; hit rate 0.083% among 340,000; AID 504707;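 active = percent activation above the mean of all tested compounds plus 3 SD, cut at about 19% in these data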;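 also: higher means more PKAc released from R1A so a rise in polarization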
PKA-R2B activ = PKA-R2B complex activation; PKA-R2B holoenzyme dissociation, Cy5-IP20 fluorescence polarization; R2B truncated from residue 108, S112A mutant; 0% DMSO only, 100% 113 µM cGMP; P22694+P31323; activation, % at 11.4 µM; AID 504700; hit rate 0.079% among 340,000;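 active = activation above a cutoff set at the mean over all compounds plus 3 SD, cut at about 18% in these data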;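 also: higher means more holoenzyme dissociation and a rise in polarization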
VLA-4 inh = inhibition in a human VLA-4 binding assay; P13612; VLA-4 expressing cells, ligand binding flow cytometry; inhibition, % (about 7 µM as worked out from the volumes in the protocol); hit rate 0.2% among 330,000; AID 2557
ATG4B confirm = ATG4B (human) inhibition, single-dose confirmed; shares compounds with ATG4B inhibitor; ATG4B protease fluorescent substrate cleavage assay; inhibition, % at 8.33 µM; hit rate 92% among 320; AID 504757; in the data active = inhibition above about 39%
PLA2 ctr = counter-screen for ATG4B inhibitors: human phospholipase A2 | hit rate 66% among 1,600 | inhibition, % at 8.33 µM | shares compounds with ATG4B inhibitor | purified PLA2, NBD-C6-HPC fluorescence, 45 min | AID 588402
An asterisk follows results filed as active; i = inactive; x = not tested or not shown. In the library only some 1.6% were active in any assay of this set; here they are far more common. Rule as the data show it, unless noted: active = inhibition above about 50%; inactive = the rest.

SMILES	ATG4B inhibitor	NRP1-CendR mod	PKA-R1A activ	PKA-R2B activ	VLA-4 inh	PLA2 ctr	others
Fc1cccc(Cc2c(-c3ccc(Cl)cc3)nc3ccc(Br)cn23)c1	x	-8	x	x	x	x
C=CCn1c(SCc2nc3scc(-c4ccccc4)c3c(=O)[nH]2)nnc1-c1ccccc1F	46*	-35	-10	-13	6	42	ATG4B confirm=62*
O=C(c1ccc(OC2CCN(Cc3ccc(C(F)(F)F)cc3)CC2)cc1)N1CCCCC1	41*	4	-8	0	3	51*
COC(=O)C[C@H]1CC[C@@H](NS(=O)(=O)c2ccccc2)[C@@H](CO)O1	x	3	x	x	x	x
COc1ccc(-c2c(Sc3ccccc3)c3cc(-c4ccc5c(c4)OCO5)ccc3n2C)cc1	x	-42	x	x	x	x
S=C(NCCc1ccccc1)NCc1cccc(Cl)c1	84*	-19	-4	-12	3	90*
COc1cc(/C=C/C(=O)OCC(=O)Nc2ccc3c(c2)OCO3)ccc1O	-9	-4	0	-11	-8	x
CC(C)C[C@@H](CSc1ccc(Br)cc1)N1CCN(C)CCC1=O	-6	10	-4	-6	28	x
COc1ccc(Nc2c(-c3ccc(F)cc3)nc3nc(C)cc(C)n23)cc1	x	13	x	x	x	x
CCOC(=O)C1CCCN(C(=O)c2ccc3c(=O)n(Cc4ccccc4OC)c(=S)[nH]c3c2)C1 (stereo not drawn)	51*	15	-4	0	8	44	ATG4B confirm=74*
CC1CCc2c(sc(Nc3nc4c(F)cccc4s3)c2C(N)=O)C1 (stereo not drawn)	41*	-87	-3	-8	-17	-11
Cc1ccc(C(=O)OCC(=O)Nc2ccccc2Cl)c(O)c1	-5	4	-4	2	20	x
Cc1ccccc1CNC(=O)c1ccc(CSCc2ccccc2)cc1	49*	6	-7	0	17	68*
NC(=O)CSc1ccc(F)cc1	1	-5	7	0	0	x
CCn1c(Cc2ccccc2)nnc1SCC(=O)Nc1ccc2c(c1)OCO2	-3	-2	-2	-4	11	x
CC(C)c1ccccc1OCC(=O)NC1CCCc2ccccc21 (stereo not drawn)	48*	-3	2	2	1	45	ATG4B confirm=65*
CC(C)c1ccc(NC2CCCN(C(=O)c3cc(C(C)C)nc(N)n3)C2)cc1 (stereo not drawn)	75*	8	2	-5	8	77*
COc1ccc(C)cc1S(=O)(=O)N(CC(=O)Nc1cccc([N+](=O)[O-])c1)c1cc(C)cc(C)c1	83*	-3	-1	0	30	86*
Cc1sc2nc(C(C)C)nc(SCC(=O)NCc3ccco3)c2c1C	42*	-16	-6	-15	20	47	ATG4B confirm=50*
CC(C)c1ccc(NC2CCCN(C(=O)c3ccoc3)C2)cc1 (stereo not drawn)	56*	0	0	-12	6	60*
Cc1cccc(N2C(=O)CN(Cc3sccc3C)C2=S)c1	88*	12	-11	7	-2	92*
S=C(NCCCCc1ccccc1)NCc1ccccc1	63*	1	-4	3	7	70*
Cc1ccc2c(c1)nnn2C1CCN(S(=O)(=O)c2ccc(C(=O)N(C)C)cc2)CC1	-17	8	0	9	2	x
CCN(CC)CCn1c2c(c(SCC(=O)Nc3nc4ccccc4s3)nc1=O)CCC2	-12	-4	1	-6	5	x
C/C(=N/Nc1ccc([N+](=O)[O-])cc1)c1c[nH]c2ccccc12	46*	-179	-9	-11	i	50
SMILES	ATG4B inhibitor	NRP1-CendR mod	PKA-R1A activ	PKA-R2B activ	VLA-4 inh	PLA2 ctr	others
CCCCNC(=O)C[C@@H]1C[C@@]2(C(=O)OCC)CCCC=C2N(CCC2=CCCCC2)C1=O	x	4	x	x	x	x
O=C(CC1C(=O)NCCN1C(=O)Nc1ccccc1)Nc1ccc(F)cc1 (stereo not drawn)	-1	4	4	11	3	x
Nc1cccc2c1C(=O)N(CCOc1ccc(F)cc1)C2=O	-12	-6	-11	-1	0	x
CCOC(=O)[C@]12CCC=C1N(Cc1ccc(Cl)cc1Cl)C(=O)[C@H](CC(=O)NCc1ccc(OC)c(OC)c1)C2	x	-2	x	x	x	x
CC(=O)c1ccccc1NC(=O)COc1ccc(N(C)S(=O)(=O)c2ccc(C)c(C)c2)cc1	85*	-4	1	11	-2	28
O=C(Cc1ccccc1)NCC(=O)N1CCCC1	-4	-12	-2	2	2	x
COc1ccc(C)c2sc(N(CCCN(C)C)C(=O)c3ccc(S(=O)(=O)N4CCc5ccccc5C4)cc3)nc12	-1	2	-5	1	22	x
N#Cc1c(NC(=O)Cn2c(=O)oc3ccccc32)oc(-c2ccccc2)c1-c1ccccc1	50*	-8	1	0	-6	58*
CC1CCc2nc3ccc(S(=O)(=O)N4CCC(C(=O)NCc5ccccc5Cl)CC4)cc3c(C(=O)O)c2C1 (stereo not drawn)	55*	-23	6	7	36	79*
CC1/C(=N/O)CC(c2ccccc2)N(C)C1c1ccccc1 (stereo not drawn)	57*	9	-9	-3	-8	48
CCOC(=O)c1c(C)nc2sc(C(N)=O)c(N)c2c1-c1ccccc1	54*	16	-3	-6	4	61*
CCOC(=O)c1c(/N=C/C2=C(O)CC(C)(C)CC2=O)sc(C)c1C	62*	-103	2	-2	-14	16	ATG4B confirm=69*
O=C(CC(Cc1ccccc1)C(=O)O)Nc1ccc(Cl)c(Cl)c1 (stereo not drawn)	-4	4	-3	11	14	x
COc1ccc(C)cc1N1CC(C(=O)OCc2nc(N)nc(Nc3ccccc3C)n2)CC1=O (stereo not drawn)	-4	-9	-3	-4	x	x
CC(C)NC(=O)NC(=O)CSc1nnc(COc2ccccc2F)n1C(C)C1CC2CCC1C2 (stereo not drawn)	42*	10	-3	-8	0	44
c1ccc(-c2ccc(C(c3ccccc3)n3ccnc3)cc2)cc1 (stereo not drawn)	41*	4	-6	6	11	45	ATG4B confirm=63*
Cc1ccc(-c2ccc(/C=N/NC(=O)Cc3nnc(N)s3)o2)cc1Cl	68*	-12	-3	-4	-6	77*
O=c1[nH]c(Nc2ccccc2)cc2ccccc12	40	-8	4	3	-30	-6	ATG4B confirm=75*
CN1CCc2nc3sc(C(=O)C45CC6CC(CC(C6)C4)C5)c(N)c3cc2C1	45*	-24	6	-4	-9	-4
Cc1nc(SCC(=O)NCc2ccco2)c2c(C)c(C)sc2n1	3	1	-6	8	5	x
